PI5P4Ka inh: PI5P4K alpha (human) kinase inhibition | PI5P4Kalpha enzyme, ADP-Glo luminescence, 60 min; stronger effect = lower value | max response, % | actives 1.2% (n = 330,000); active means max response of -50% or lower; inconclusive means between -30% and -50%; inactive means -30% or higher; further: value at the top dose of about 77 µM; on the % scale 0 is the no-effect control and ±100 the full control effect
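Human PI5P4Kalpha with substrate in 0.038 M HEPES pH 7.4, 0.28 mM EGTA, 0.1% CHAPS, 5% DMSO; reaction started with 5 microM ATP (final), 60 min at room temperature. ADP formed read by ADP-Glo luminescence.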
VDR inhibitor: inhibitors of human vitamin D receptor. Potency, µM, for the others: max response, negative = inhibition, hits mostly inhibitors. actives 0.93% (n = 400,000). P11473. VDR-SRC2-3 peptide fluorescence polarization, 2 h; further: potency means the concentration at half of the fitted maximal effect; on the % scale 0 is the no-effect control and ±100 the full control effect
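FP read-out; VDR + SRC2-3 coactivator peptide; 23 nl compound by pintool; 2 h RT incubation; reagents held at 4 deg C, protected from light.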
Rango release inh: inhibitors of RanGTP-induced Rango-importin beta complex dissociation; Potency, µM (series often up to 46.1 µM), without a hit: at the top dose activity change, negative = inhibition; O95149+P62826; Biochemical FRET Rango-importin beta, RanGTP-induced dissociation; actives 0.071% (n = 340,000); calls by dose curve; further: potency means the concentration at half of the fitted maximal effect; % of control where 0% means no effect; nearly all actives have a fitted effect of over 45% in size
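Compounds preincubate 5 min with complex of recombinant Rango and importin beta in PBS with 1 mM DTT. Ran (0.6 uM) loaded with 2 mM GTP plus 0.2 uM RCC1 starts dissociation; FRET is recorded 45 min later.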
PLK1 PBD block: PLK1 (human) polo-box domain binding inhibition; Plk1 PBD binding of FITC phosphopeptide, fluorescence polarization; Potency, µM, inactives show max response, negative = inhibition, hits mostly inhibitors; actives 2.8% (n = 360,000); further: potency means the concentration at half of the fitted maximal effect; series mostly up to about 57 µM; on the % scale 0 is the no-effect control and ±100 the full control effect; nearly all actives have a fitted effect of over 65% in size
Target sequence (P53350 whole entry, looked up, the tested form may be a part): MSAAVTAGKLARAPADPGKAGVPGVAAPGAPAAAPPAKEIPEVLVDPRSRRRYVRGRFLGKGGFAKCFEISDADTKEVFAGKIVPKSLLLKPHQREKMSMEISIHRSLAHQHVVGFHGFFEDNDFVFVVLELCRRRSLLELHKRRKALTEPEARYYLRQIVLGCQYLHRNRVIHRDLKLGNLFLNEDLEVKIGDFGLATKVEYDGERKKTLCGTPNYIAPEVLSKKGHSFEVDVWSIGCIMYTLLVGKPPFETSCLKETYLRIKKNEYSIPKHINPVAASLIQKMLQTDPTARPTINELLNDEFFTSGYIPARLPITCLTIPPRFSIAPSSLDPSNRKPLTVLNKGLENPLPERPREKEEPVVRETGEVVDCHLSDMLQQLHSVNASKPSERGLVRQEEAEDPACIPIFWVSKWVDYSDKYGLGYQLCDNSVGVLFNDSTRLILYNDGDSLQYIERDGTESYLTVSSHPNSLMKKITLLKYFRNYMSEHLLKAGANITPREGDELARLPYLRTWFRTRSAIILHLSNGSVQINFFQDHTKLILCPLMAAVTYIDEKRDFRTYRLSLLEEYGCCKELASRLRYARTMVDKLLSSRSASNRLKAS
Rango-impB inh: prevents formation of the Rango-importin beta complex; AID 540263; Potency, µM (top dose mostly 92.2 µM), without a hit: top-dose inhibition of complex formation; actives 0.031% (n = 340,000); Rango CFP/YFP FRET sensor + importin beta, 45 min; Q14974; calls by dose curve;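 further: potency means the concentration at half of the fitted maximal effect; 0% = DMSO wells and 100% = buffer wells lacking importin beta; nearly all actives have a fitted effect of over 15% in size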
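FRET biosensor (snurportin 1 IBB flanked by EYFP and cerulean), 50 nM, with compound 5 min, then 0.125 microM importin beta in PBS, 1 mM DTT, 0.02% Tween-20, 0.1% BSA. CFP/YFP ratio read after 45 min at room temperature; pre-read flags interference.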
KAT2A inh: blocks human GCN5L2 histone acetyltransferase; actives 0.21% (n = 390,000); AID 504327; Potency, µM (series often up to 58.9 µM), without a hit: top-dose activity change, negative = inhibition, usual class: inhibitors; GCN5L2 HAT assay, ThioGlo1 CoA-SH fluorescence; further: potency means the concentration at half of the fitted maximal effect; on the % scale 0 is the no-effect control and ±100 the full control effect
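Titration-based screen in which CoA formation is detected via maleimide probe ThioGlo1 (50uM) turning fluorescent on thiol reaction; substrates H3(1-25) 75uM and acetyl-CoA 70uM, GCN5L2 20nM, 20 min incubation at room temperature.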
ADP-Glo interf: ADP-Glo luciferase interference, PI5P4K counter-screen | shares compounds with PI5P4Ka inh | ADP-Glo detection counter-screen, luciferase luminescence, no enzyme | Potency, µM (top dose mostly 76.9 µM), for inactives: at the top dose activity change, negative = inhibition, usual class: inhibitors | 1,100 tested, under 10 active | AID 743285
Starred values were filed as active, the others as inactive; ? = inconclusive; . = not tested or not shown; [ ] = dose if it differs, or a comment. This is a sample that favours compounds with a hit; in the whole collection about 3.6% have one here. Unless noted, the call rests on the fitted dose curve; in most records, active means well fitted curve in the direction sought with a large enough effect; inconclusive means small, poorly fitted or top-dose-only effect, or another doubt; inactive means no such curve, though single readings can be large; an effect the other way counts as inactive or inconclusive.

SMILES	PI5P4Ka inh	VDR inhibitor	Rango release inh	PLK1 PBD block	Rango-impB inh	KAT2A inh	ADP-Glo interf
COc1ccc(OC)c(NC(=O)CN(Cc2ccc(F)cc2)C2CCCCC2)c1	-58*	-1%	-5%	3%	0%	-5%	-3%
COc1ccc(-c2cc(CNc3nc(NC(C)C)nc4cc(-c5ccccc5)sc34)on2)cc1	.	.	.	5%	.	.	-15%
CCOC(=O)c1sc(NC(=O)Nc2ccccc2)cc1C	-8	12%	1%	-7%	-1%	-15%	.
COC(=O)c1[nH]cnc1C(=O)c1ccccc1	-61*	-4%	-4%	-1%	-1%	-3%	2%
COc1cc2nc(COc3ccccc3[N+](=O)[O-])oc(=O)c2cc1OC	-57*	-17%	5%	-22%	-6%	0%	2%
Nc1nc(Nc2ccc(Cl)cc2)nc(NCc2ccco2)c1[N+](=O)[O-]	-54*	-3%	-10%	3%	0%	-3%	-2%
O=C(Cn1cncn1)NCc1ccccc1Br	-62*	3%	24%	-6%	0%	-23%	-2%
CCCCCCNC(=O)c1cc(-c2ccco2)nc2ccccc12	-86*	?	-14%	27µM*	-1%	?	-9%
CNC(=S)N(Cc1ccco1)Cc1cc2cc3c(cc2[nH]c1=O)OCCO3	-57*	-22%	1%	27µM*	?	-1%	1%
CCCCc1c(Cc2ccccc2)ncn1CCc1ccccc1OC	-67*	.	.	-26%	.	.	2%
CCc1ccc(NC(=O)C(=O)NNC(=O)c2ccc(OC)cc2)cc1	3	10%	3%	-4%	1%	-1%	.
COc1ccc(-n2c(=O)c3c(c4cc(OC)ccc4n3C)n(CCC(C)C)c2=O)cc1	.	4%	.	.	.	1%	.
O=C(/C=C/c1ccccc1)Nc1cc(-c2nc3ccccc3o2)ccc1Cl	.	-6%	.	.	.	-13%	.
COc1ccc(N(C(=O)C2CSC(=O)C2)C(C(=O)NC(C)(C)C)c2ccncc2)cc1 (stereo not drawn)	-78*	-2%	4%	-5%	1%	?	2%
Cn1cnc2c(=O)oc3ccc(S(=O)(=O)N4CCN(c5cccc(Cl)c5)CC4)cc3c21	.	20%	.	.	.	-2%	.
Cc1ccc(-n2nc3c(N4CCCC(C(=O)NCc5ccccc5C)C4)nnc(C)c3c2C)cc1 (stereo not drawn)	.	-5%	.	.	.	-7%	.
Cn1nnnc1SCc1nc2scc(-c3ccc(Cl)cc3)c2c(=O)[nH]1	-68*	-7%	13%	-9%	?	-8%	-1%
COc1ccc2nc(SCC(=O)c3c(C)[nH]c4ccccc34)nc(C)c2c1	.	-15%	.	.	.	0%	.
COc1ccccc1-c1nc2ccccc2n(CC(C)C)c1=O	-72*	.	.	24µM*	.	.	-11%
O=C(c1ccc(F)cc1)c1cc2ccc(O)cc2oc1=O	-73*	4%	?	-19%	?	-4%	?
COC(=O)CN1CCC(=O)c2ccccc2S1(=O)=O	.	-21%	.	.	.	.	.
Cc1cccc(NC(=O)CN2C(=O)S/C(=C\c3cccn3-c3cccc(C(=O)O)c3)C2=O)c1	-27	6%	?	?	?	1%	.
Oc1ccc(CNc2ccc(F)cc2)c2cccnc12	-54*	?	0%	3.4µM*	0%	-1%	2%
COc1ccc(-c2nc3c4ccccc4n(CC(=O)Nc4cc(F)ccc4F)c(=O)n3n2)cc1	.	2%	.	.	.	-7%	.
CCN(CC)S(=O)(=O)c1ccc2c(c1)N(CC(=O)N1CCN(c3cccc(C)c3C)CC1)C(=O)CO2	.	13%	.	.	.	1%	.
SMILES	PI5P4Ka inh	VDR inhibitor	Rango release inh	PLK1 PBD block	Rango-impB inh	KAT2A inh	ADP-Glo interf
CCn1c(=O)[nH]c(=O)c2c(N)c(C(=O)c3cc(F)ccc3F)sc21	-64*	-30%	-14%	-12%	0%	-4%	-8%
COc1ccccc1N(CC(=O)N1CCC(C(N)=O)CC1)S(=O)(=O)c1ccccc1	-75*	15%	0%	-9%	1%	-2%	-7%
Cc1onc(-c2c(F)cccc2Cl)c1C(=O)OCC(=O)NCc1ccco1	-51*	-7%	-10%	-16%	0%	-5%	-5%
COc1ccc(N2CCN(C(=O)C3CCN(S(=O)(=O)c4cccc5nonc45)CC3)CC2)cc1	.	0%	.	.	.	1%	.
CS(=O)(=O)c1ccc2nc(NC(=O)c3ccc(NS(=O)(=O)c4cccc([N+](=O)[O-])c4)cc3)sc2c1	-57*	-9%	14%	-26%	-3%	-15%	-7%
CN1CCN([C@@H](c2ccccc2)c2ccc(Cl)cc2)CC1	.	-7%	.	.	.	2%[21.4 µM]	.
Cc1cc(-c2csc(N)n2)c(C)n1C	-60*	8%	-24%	-29%	?	-16%	-6%
CCc1ccc(S(=O)(=O)c2nnn3c2nc(NCc2cccc(OC)c2)c2cc(Cl)ccc23)cc1	.	-10%	.	.	.	-5%	.
CN(C)S(=O)(=O)c1cccc(C(=O)OCC(=O)Nc2sccc2C(N)=O)c1	-66*	-2%	-10%	-7%	-4%	-8%	-4%
O=C(O)CCc1cc(I)c(O)c(I)c1	.	-14%	.	.	.	-3%	.
COc1ccc(-c2csc(NC(=O)c3ccccc3F)c2C(=O)O)cc1	-51*	0%	-8%	-6%	0%	-16%	0%
Cc1cc(C)cc(C(=O)N/N=C/c2ccoc2)c1	?	7%	5%	-8%	-1%	-2%	.
O=C(CCC(=O)c1cccs1)Nc1ccc(N2CCCCC2)cc1	-76*	3%	5%	-22%	0%	-24%	-2%
NCC(=O)N[C@@H](CCCN=C(N)N)C(=O)NCC(=O)N[C@@H](CCC(=O)O)C(=O)N[C@@H](CO)C(=O)O	.	0%	.	.	.	-4%	.
Cc1ccc(NC(=O)Cn2nc(C)n3cccc3c2=O)c(C)c1	.	16%	.	.	.	-6%	.
CCOC(=O)c1ccc(NC(=O)C(CC)Sc2nc3ncccc3o2)cc1 (stereo not drawn)	.	1%	.	.	.	1%	.
O=c1c2oc3ccccc3c2n(Cc2cccc(F)c2)c(=O)n1Cc1ccco1	.	4%	.	.	.	-8%	.
COc1ccccc1CNc1nc(NCc2ccc3occc3c2)c2sccc2n1	.	.	.	4%	.	.	1%
O=C1OCCC1N(C(=O)C1CC1)c1cccc(Cl)c1 (stereo not drawn)	.	-1%	.	.	.	-10%	.
O=C(Oc1ccc2c(c1)OCO2)c1cc2c(s1)CCC2	-53*	-2%	-20%	-28%	?	?	-9%

Source: PubChem BioAssay
